Experimental data taken from PubChem BioAssay AID1347172 (National Center for Advancing Translational Sciences (NCATS), 2019).
Inconclusive results are not listed. Entries that show only a call come without a potency. The source made the active and inactive calls. Calls follow the shape of the dose curve; as a rule, active = well fitted inhibition curve with a large enough effect; inconclusive = small, poorly fitted or top-dose-only effect; inactive = flat fitted curve, though single readings scatter.

experiment: Secondary qRT-PCR qHTS assay for selected Zika virus inhibitors; details: Vero cells ZIKV infection, NS5 RNA qRT-PCR, 24 h; series mostly up to 32.6 µM
From the text: Assay Submitters (PI): Avindra Nath, Ph.D., National Institute of Neurological Disorders and Stroke (NINDS), Bethesda, MD Radhakrishnan Padmanabhan, Ph.D., Georgetown University (GU), Washington D.C. Zika Virus causes congenital defects, including microcephaly and is associated with Guillain-Barre syndrome, eningoencephalitis and myelitis in infected adult. […] Using a target-based approach, we hope to establish a screening paradigm to uncover novel, cell-active NS2B-NS3 protease (Zika Virus) specific inhibitors from NCATS' collection of small molecules using qHTS. […] Four assay panel was created to identify potential Zika Virus inhibitors. Namely, (1) GU unlinked NS2B-NS3 AMC tagged protease qHTS, (2) GU unlinked NS2B-NS3 Rhodamine tagged protease qHTS, (3) NINDS linked NS2B-NS3 AMC tagged protease qHTS, (4) NINDS linked NS2B-NS3 Rhodamine tagged protease qHTS. Inhibitors of the Zika virus primary screens are confirmed using qRT-PCR secondary assays, qRT-PCR mCherry orthogonal assay, and qRT-PCR viability counterscreen. Early Translation Branch (ETB) National Center for Advancing Translational Sciences (NCATS), Rockville, MD National Institute of Health (NIH), Bethesda, Maryland
384-well ZIKV qRT-PCR Assay: Vero cells were treated with the indicated compounds at different concentrations, infected with ZIKV (MOI=1) and incubated at 37 degrees C for 3 hours to permit virus invasion. After 3 hr, supernatant was removed, and cells were washed once to remove extracellular virus. After a further 21 hr incubation, infected cells were washed three times with cold PBS (4 degrees C). Plates were then process using the TaqmanGene Expression Cells-to-Ct Kit (ThermoFisher Scientific) following the manufactures protocol. Primers directed to the NS5 sequence (F-[…]; R-GCTCGGCCAATCAGTTCA) along with Taqman probe (FAM-[…]-BHQ; Biosearch Technologies) were used to quantify drug inhibition of viral load. Reactions were run at initial 95 degrees C for 10 min, then 40 cycles of 95 degrees C for 20 sec and 60 degrees C for 40 sec using a LightCycler 480 (Roche). Relative viral copy numbers were generated by normalizing to cells treated with vehicle.

For `COc1cc(C)c(C(=O)OC2C(C)OC(OC3CCC(C)C4C3C=C(C)C3/C(C)=C\CC/C(C)=C/C5(C)C=C(C(=O)O)C(C)CC56OC(=O)/C(=C(\O)C34C)C6=O)C(O)C2O)c(OC)c1` (stereo not given), which activity change, negative = inhibition is on record?
The activity change, negative = inhibition was -1.08% [at 8.13 µM] (inactive).

With `CCOC(=O)c1ccc(N2C(=O)c3n[nH]c(-c4cccs4)c3C2c2ccc(C(C)(C)C)cc2)cc1` (stereo not given) as the molecule, how does the Potency read?
Its Potency is 3.55 µM (active).

For `CC(C)C[C@H](C(=O)O)c1cc(-c2ccc(C(F)(F)F)cc2)cc(-c2ccc(C(F)(F)F)cc2)c1`, which Potency is on record?
Its Potency is 12.6 µM (active).

With `CCOc1nc2cccc(C(=O)OC(C)OC(=O)OC3CCCCC3)c2n1Cc1ccc(-c2ccccc2-c2nn[nH]n2)cc1` (stereo not given) as the molecule, how does the Potency read?
The Potency was 12.6 µM (active).

Which Potency does the source give for `O=C(O)Cc1cc(I)c(Oc2ccc(O)c(I)c2)c(I)c1` here?
Its Potency is “inactive”.

With `COc1cc(C(=O)O)ccc1NC(=O)[C@@H]1N[C@@H](CC(C)(C)C)[C@](C#N)(c2ccc(Cl)cc2F)[C@H]1c1cccc(Cl)c1F` as the molecule, how does the Potency read?
Its Potency is 12.6 µM (active).

Which Potency does the source give for `O=C(O)Cn1nnc(-c2cc(N3CCC(Oc4cc(F)ccc4Br)CC3)no2)n1` here?
Its Potency is “inactive”.

With `CC1=C(C(=O)OCc2ccccc2)C(c2ccc(-c3ccccc3)cc2)NC(=O)N1CCCCCC(=O)O` (stereo not given) as the molecule, how does the Potency read?
Its Potency is “inactive”.

For `O=C(O)/C=C/c1ccc(-c2ccc(O)c(C34CC5CC(CC(C5)C3)C4)c2)cc1`, which Potency is on record?
Its Potency is 10 µM (active).

For `O=C(N/N=C/c1ccc(O)c(O)c1)c1cc2ccccc2cc1O`, which Potency is on record?
Its Potency is “inactive”.

Which Potency does the source give for `Cc1ccn(-c2ccc(-c3ncco3)cc2)c(=O)c1-c1ccc2nc(N)ncc2c1` here?
Its Potency is “inactive”.

For `CC1CCN(C(c2ccc(F)cc2)c2ccc(C(C)C(=O)O)cc2-c2ccc(C(F)(F)F)cc2)CC1` (stereo not given), which Potency is on record?
The Potency was 14.1 µM (active).

With `O=C(O)CC1CCC(c2ccc(-c3ccc(Nc4ccc(C(F)(F)F)nc4)cn3)cc2)CC1` (stereo not given) as the molecule, how does the Potency read?
The Potency was “inactive”.

Which Potency does the source give for `COc1cc(C(=O)NS(=O)(=O)c2ccccc2C)ccc1Cc1cn(C)c2ccc(NC(=O)OC3CCCC3)cc12` here?
The Potency was “inactive”.

For `C/C(=C\c1ccc(C(=O)O)cc1)c1ccc2c(c1)C(C)(C)CCC2(C)C`, which Potency is on record?
The Potency was 12.6 µM (active).

With `O=C(O)Cc1cccc(OCCCN(Cc2cccc(C(F)(F)F)c2Cl)CC(c2ccccc2)c2ccccc2)c1` as the molecule, how does the Potency read?
The Potency was 14.1 µM (active).

For `CC(C)=CCc1c2c(c3occ(-c4ccc(O)c(O)c4)c(=O)c3c1O)C=CC(C)(C)O2`, which Potency is on record?
The Potency was 4.47 µM (active).

With `Cc1ccc2nc(NS(=O)(=O)c3ccc(Cl)cc3)c(Nc3ccc(C(=O)O)cc3)nc2c1` as the molecule, how does the Potency read?
Its Potency is “inactive”.

Which Potency does the source give for `CC(C)(Sc1ccc(CCN(CCCCC2CCCCC2)C(=O)NC2CCCCC2)cc1)C(=O)O` here?
Its Potency is “inactive”.

Which Potency does the source give for `CN(CC(=O)N(Cc1ccc(C2CCCCC2)cc1)c1ccc(C(=O)O)cc1)S(=O)(=O)c1c(F)c(F)c(F)c(F)c1F` here?
Its Potency is 12.6 µM (active).

Which Potency does the source give for `N#CC1C(=O)Nc2scc(-c3ccc(-c4ccccc4O)cc3)c2C1=O` (stereo not given) here?
The Potency was “inactive”.

With `N#CC1(c2cccc(C(=O)Nc3cc(Oc4ccc5nc(NC(=O)C6CC6)sc5n4)ccc3F)c2Cl)CC1` as the molecule, how does the Potency read?
Its Potency is “inactive”.

Which Potency does the source give for `CC(C)(C)Sc1c(CC(C)(C)C(=O)O)n(Cc2ccc(Cl)cc2)c2ccc(OCc3ccc4ccccc4n3)cc12` here?
The Potency was 25.1 µM (active).

Which Potency does the source give for `O=C(O)c1ccc(CCCc2ccc(OCCc3ccc(F)cc3)cc2)o1` here?
The Potency was “inactive”.

Which Potency does the source give for `O=C1NC(=O)/C(=C/c2ccc3c(c2)OC(F)(F)O3)S1` here?
The Potency was “inactive”.

With `CC1(C)CC[C@]2(C(=O)O)CC[C@]3(C)C(=CCC4[C@@]5(C)C[C@@H](O)[C@H](O)C(C)(C)C5CC[C@]43C)C2C1` (stereo not given in full) as the molecule, how does the Potency read?
Its Potency is “inactive”.

For `Cc1cc(C(C#N)c2ccc(Cl)cc2)c(Cl)cc1NC(=O)c1cc(I)cc(I)c1O` (stereo not given), which Potency is on record?
Its Potency is 22.4 µM (active).

With `O=C1NC(=O)/C(=C/c2cccc(C(F)(F)F)c2)S1` as the molecule, how does the Potency read?
Its Potency is “inactive”.

Which Potency does the source give for `COc1c(C)c2c(c(O)c1C/C=C(\C)CCC(=O)O)C(=O)OC2` here?
Its Potency is “inactive”.

With `Nc1ncnc2c([C@@H]3N[C@H](CO)[C@@H](O)[C@H]3O)c[nH]c12` as the molecule, how does the Potency read?
Its Potency is “inactive”.
